D1 antag = antagonists of human D1 dopamine receptor | HEK293 TREx D1 cells, calcium flux, dopamine EC80; stronger effect = lower value | P21728 | activity change, negative = inhibition, % at 10 µM | hit rate 3.2% among 360,000 | AID 504652; in the data active = activity change below about -30%; note: % is set by controls: 0 for no effect and ±100 for the full control effect
Target sequence (P21728 whole entry, looked up): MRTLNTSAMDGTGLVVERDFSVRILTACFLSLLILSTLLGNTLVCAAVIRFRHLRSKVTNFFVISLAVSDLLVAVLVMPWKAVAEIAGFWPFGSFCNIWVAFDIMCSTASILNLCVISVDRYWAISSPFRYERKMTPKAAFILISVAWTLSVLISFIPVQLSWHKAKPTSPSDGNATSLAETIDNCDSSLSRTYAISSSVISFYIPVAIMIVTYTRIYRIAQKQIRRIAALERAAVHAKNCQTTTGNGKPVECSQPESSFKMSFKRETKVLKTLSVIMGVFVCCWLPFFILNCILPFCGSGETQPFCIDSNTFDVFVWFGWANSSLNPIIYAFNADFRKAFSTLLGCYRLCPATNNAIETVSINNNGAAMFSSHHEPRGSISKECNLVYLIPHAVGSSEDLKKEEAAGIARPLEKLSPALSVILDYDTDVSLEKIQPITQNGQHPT
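Tetracycline-induced HEK293 Trex D1 cells, force-coupled to calcium, dye-loaded; compounds added and read 180 s, then EC80 dopamine added and calcium flux tracked kinetically another 180 s.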
D1 PAM = enhances dopamine response at the human D1 receptor | P21728 | HEK293 TREx D1 cells, calcium flux, dopamine EC20 potentiation | potentiation, % at 10 µM | hit rate 0.036% among 360,000; in the data active = potentiation above about 30%; note: 0% is about no effect
D3 ag = agonists of human D3 dopamine receptor; P35462; D3R DiscoveRx beta-arrestin cells, luminescence, 90 min; max activation, %; hit rate 0.58% among 410,000; in the data active = max activation above about 30%; note: 0% is about no effect
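Cells at 1500/well, incubated overnight, then treated with pinned compounds (dopamine as control) for 90 min at 37 degrees C. DiscoveRx reagent added for 30 - 60 minutes at room temperature; luminescence read.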
D1 ag = human D1 receptor agonism. P21728. HEK293 T-REx D1 cells, calcium flux, agonist mode. activation, % at 2 µM. hit rate 1% among 360,000; in the data active = activation above about 30%; note: 0% is about no effect
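Agonism was scored from calcium flux recorded over 180 s (1 read/s) after pintool compound addition, following a 10-cycle baseline. Cells were inducible force-coupled HEK293 TREx D1, plated overnight at 30 C and loaded with no-wash calcium dye.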
D3 antag = antagonists of human D3 dopamine receptor; hit rate 2.5% among 360,000; D3R cells, DiscoveRx beta-arrestin luminescence, antagonist mode; stronger effect = lower value; max response, negative = inhibition, %; P35462; in the data active = max response below about -50%; inconclusive = no clear call, values can overlap the other calls; note: % is set by controls: 0 for no effect and ±100 for the full control effect
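Cells expressing the human receptor were seeded at 1500 cells/well, incubated overnight at 37 degrees C in 5% CO2, then exposed to library compounds with dopamine controls for 90 minutes at 37 degrees C before luminescent detection.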
* hit, by the source's call; ? = inconclusive; nt = no result shown. Only some compounds are listed: those with a hit (about 6.1% of all), similar ones and a draw of the others.

SMILES	D1 antag	D1 PAM	D3 ag	D1 ag	D3 antag
COc1cc(CNCCNC(=O)c2nonc2N)ccc1OCc1ccc(Cl)nc1	-10	-9	-7	8	-4
COc1cccc(NC(=S)N2CCCC2c2ccc(OC)c(OC)c2)c1 (centres undefined)	-61*	-5	1	-1	-20
COCCn1c(SC(C)C(=O)NCC2CCCO2)nc2scc(-c3ccc(F)cc3)c2c1=O (centres undefined)	-42*	-9	3	1	-13
COc1ccccc1CNC(=O)Cn1nc(C)c([N+](=O)[O-])c1C	nt	nt	8	nt	12
COc1ccc(CCNC(=O)CCc2c(C)c3cc4c(C)coc4c(C)c3oc2=O)cc1OC	-3	0	-3	4	nt
O=C(O)CSCC(=O)NCc1c(Cl)cccc1Oc1ccccc1	5	3	7	1	13
CC(=O)Oc1ccc(/C=C2/Oc3ccccc3C2=O)cc1	11	1	4	12	-18
O=C(CN1CCC(n2nnc3cc(F)ccc32)CC1)NCCc1nc2ccccc2[nH]1	1	-4	-34	1	-65*
CC1CCCCN1S(=O)(=O)c1ccc(C(=O)N(CCCN(C)C)c2nc3ccc(Br)cc3s2)cc1 (centres undefined)	-32*	0	-12	30	-15
O=C(N/N=C/c1cn(CCOc2ccccc2)c2ccccc12)c1ccncc1	-34*	-5	1	3	12
CCN(Cc1nc2ccccc2c(=O)[nH]1)C(=O)COc1ccccc1Cc1ccccc1	-16	-6	-17	0	4
Cc1nc2c(c(C)nn2-c2ccccc2)c(C)c1CCC(=O)Nc1ccc(CN2CCCC2)cc1	-39*	-17	-13	22	-18
CCN(CC)S(=O)(=O)c1ccc(NC2CCCc3ccccc32)nc1 (centres undefined)	-31*	-7	5	5	-4
COc1ccc(/C=C/C(=O)NC2CCS(=O)(=O)C2)cc1 (centres undefined)	-6	-2	1	1	38
O=C(NCC(c1ccco1)N1CCN(c2ccccc2F)CC1)c1cccs1 (centres undefined)	19	-3	22	12	14
CCC(CC)C(=O)OCc1cc(=O)n2nc(C3CCCCC3)sc2n1	15	-1	5	1	nt
CC(C)[C@@H](C(=O)NC1CCN(Cc2ccccc2)CC1)N1C(=O)N2CCc3c([nH]c4ccccc34)[C@@]2(C)C1=O	-6	-1	-56	7	?
O=C1CC(c2ccc(Cl)cc2)Sc2nc(-c3ccc(F)cc3)nn21 (centres undefined)	2	-2	-5	4	nt
O=c1c(Br)ccc(Br)cc1Br	nt	nt	-31	nt	-114*
COc1ccc2c(c1)c1c(c(=O)n(Cc3ccccc3)c(=O)n1CC(=O)Nc1ccccc1F)n2C	13	-1	2	4	nt
O=C(c1cc2cc(Cl)ccc2[nH]1)N1CCc2ccccc2C1	-57*	-8	-2	6	-22
CC(=O)Nc1ccc(N(CC(=O)NC2CCCC2)C(=O)CCC(=O)Nc2cc(C)on2)cc1	-13	-7	-1	2	11
CC(C)Oc1ccc2c(=O)c(-c3ccccc3)coc2c1	-18	-2	11	2	-11
O=S(=O)(N/N=C/c1cccc(OC2CSC2)c1)c1ccccc1	3	-1	-10	2	-66*
CCCOc1cc(C)c(S(=O)(=O)N2CCOCC2)cc1C	12	-3	nt	1	nt
SMILES	D1 antag	D1 PAM	D3 ag	D1 ag	D3 antag
O=C1CN(C(=O)COC(=O)c2ccc(Cl)cc2)c2ccccc2N1	-11	-2	6	8	6
Cc1cccc(NC(=O)C2COc3ccccc3O2)c1 (centres undefined)	-32*	5	0	3	5
O=c1n(-c2ccccc2)c(=O)n2n1CCC2	5	-2	1	1	16
CCC(c1nnnn1-c1c(C)cccc1C)N1CCN(c2cccc(C(F)(F)F)n2)CC1 (centres undefined)	nt	nt	-13	nt	-68*
C/C(=C(\CCOC(=O)c1ccccc1)SS/C(CCOC(=O)c1ccccc1)=C(/C)N(C=O)Cc1cnc(C)nc1N)N(C=O)Cc1cnc(C)nc1N	nt	nt	-2	nt	nt
COc1c(C)cc(S(=O)(=O)NCc2ccccn2)c(C)c1C	0	-3	10	2	5
Cc1ccc(C)c(Nc2ccc3nonc3c2[N+](=O)[O-])c1	-11	-6	-1	5	-10
CC(=O)Nc1ccc(S(=O)(=O)N2CCN(CCc3ccccc3)CC2)cc1	-33*	-6	3	4	3
Cc1cc2ccc3ccccc3c2cc1CN(C)C	-43*	-5	-16	15	-22
CCn1c(=O)c([N+](=O)[O-])c(NCC(O)c2ccccc2)c2ccccc21 (centres undefined)	1	1	-9	4	-14
Cc1cccc(N2CCN(C(c3ccncc3)c3nnnn3C(C)(C)C)CC2)c1C (centres undefined)	-40*	-8	-1	0	0
O=c1ccc2ccccc2c2ccccc12	nt	nt	-11	nt	-79*
Cc1cccc(-n2c(=O)c3c4c(sc3n3c(C)nnc23)CCCC4)c1	3	-3	6	1	nt
Cc1ccc(C)c(Cn2c3ccccc3c3cnn(CC(=O)NCCC4=CCCCC4)c(=O)c32)c1	0	-3	-9	-2	nt
CCOC(=O)c1ccc(NC(=O)c2ccccc2[N+](=O)[O-])cc1	3	-4	1	1	6
O=S(=O)(c1ccc(F)cc1)N1CCN(CCOc2ccccc2)CC1	nt	nt	-17	nt	?
CC(=O)CCC(=O)NC1CCCc2c1cnn2-c1ccc(C(C)(C)C)cc1 (centres undefined)	-37*	-3	29	12	28
O=C(OCc1csc(-c2ccccc2)n1)C1=NN(c2ccccc2)C(=O)CC1	-36*	-10	-2	0	-4
O=C(c1cc(-c2ccccc2O)on1)N1CCc2ccccc2C1	-32*	-6	-2	3	-21
Cc1ccc(CN2CCC(C(=O)Nc3cccc(-c4cccc(F)c4)c3)CC2)o1	2	-1	-3	2	0
COc1cccc(CNc2nc3ccccc3n2CCN2CCCCC2)c1OC	-25	-7	-15	9	-67*
O=C(CN1CCN(Cc2ccccc2)CC1)N1CCCc2ccccc21	-3	-3	-22	-1	-51*
COc1cn(-c2ccccc2)nc1C(=O)Nc1ccc(C)cc1	-1	-2	-11	34*	-14
Cc1cc(C)cc(C(=O)Nc2cc3c4c(c2)CC(=O)N4CCC3)c1	13	1	1	1	26
COc1ccccc1N1CCN(CCN(C(=O)C2CCCCC2)c2ccccn2)CC1	29	-6	-90	-2	-85*
O=C1c2ccccc2C(=O)N1CCc1csc(-c2ccc(F)cc2)n1	-5	7	30*	5	-11
